Like-named read-outs stand apart in the source and are kept apart here.
Key:
SYK = settings: read-out: apparent Kd, n = 1
TNK2 = settings: read-out: apparent Kd, n = 1

Lestaurtinib
potency estimated from few doses (SYK; compound concentrations:100 nM and 1000 nM (sheet 'Lestaurtinib' of Supplementary Table 1),run:Lestaurtinib_02606_R1,Plate:MR019): 388 nM
potency estimated from few doses (SYK; compound concentrations:100 nM and 1000 nM (sheet 'Lestaurtinib' of Supplementary Table 1),run:Lestaurtinib_02606_R2,Plate:MR019): 511 nM
potency estimated from few doses (SYK; compound concentrations:100 nM and 1000 nM (sheet 'Lestaurtinib' of Supplementary Table 1),run:Lestaurtinib_02606_R3,Plate:MR019): 488 nM
potency estimated from few doses (SYK; compound concentrations:100 nM and 1000 nM (sheet 'Lestaurtinib' of Supplementary Table 1),run:Lestaurtinib_02624_R1,Plate:MR020): 402 nM
potency estimated from few doses (SYK; compound concentrations:100 nM and 1000 nM (sheet 'Lestaurtinib' of Supplementary Table 1),run:Lestaurtinib_02624_R2,Plate:MR020): 440 nM
potency estimated from few doses (SYK; compound concentrations:100 nM and 1000 nM (sheet 'Lestaurtinib' of Supplementary Table 1),run:Lestaurtinib_02624_R3,Plate:MR020): 215 nM
potency estimated from few doses (SYK; compound concentrations:100 nM and 1000 nM (sheet 'Lestaurtinib' of Supplementary Table 1),run:Lestaurtinib_02741_R1,Plate:MR023): 395 nM
potency estimated from few doses (SYK; compound concentrations:100 nM and 1000 nM (sheet 'Lestaurtinib' of Supplementary Table 1),run:Lestaurtinib_02741_R2,Plate:MR023): 396 nM
potency estimated from few doses (SYK; compound concentrations:100 nM and 1000 nM (sheet 'Lestaurtinib' of Supplementary Table 1),run:Lestaurtinib_02741_R3,Plate:MR023): 236 nM
potency estimated from few doses (SYK; compound concentrations:100 nM and 1000 nM (sheet 'Lestaurtinib' of Supplementary Table 1),run:Lestaurtinib_02748_R1,Plate:MR024): 393 nM
potency estimated from few doses (SYK; compound concentrations:100 nM and 1000 nM (sheet 'Lestaurtinib' of Supplementary Table 1),run:Lestaurtinib_02748_R2,Plate:MR024): 196 nM
potency estimated from few doses (SYK; compound concentrations:100 nM and 1000 nM (sheet 'Lestaurtinib' of Supplementary Table 1),run:Lestaurtinib_02752_R1,Plate:MR025): 510 nM
potency estimated from few doses (SYK; compound concentrations:100 nM and 1000 nM (sheet 'Lestaurtinib' of Supplementary Table 1),run:Lestaurtinib_02752_R2,Plate:MR025): 136 nM
potency estimated from few doses (SYK; compound concentrations:100 nM and 1000 nM (sheet 'Lestaurtinib' of Supplementary Table 1),run:Lestaurtinib_02765_R2,Plate:MR026): 169 nM
potency estimated from few doses (SYK; compound concentrations:100 nM and 1000 nM (sheet 'Lestaurtinib' of Supplementary Table 1),run:Lestaurtinib_02765_R3,Plate:MR026): 182 nM
potency estimated from few doses (SYK; compound concentrations:100 nM and 1000 nM (sheet 'Lestaurtinib' of Supplementary Table 1),run:Lestaurtinib_02766_R1,Plate:MR027): 211 nM
potency estimated from few doses (SYK; compound concentrations:100 nM and 1000 nM (sheet 'Lestaurtinib' of Supplementary Table 1),run:Lestaurtinib_02766_R3,Plate:MR027): 441 nM
potency estimated from few doses (SYK; compound concentrations:100 nM and 1000 nM (sheet 'Lestaurtinib' of Supplementary Table 1),run:Lestaurtinib_02768_R1,Plate:MR028): 484 nM
potency estimated from few doses (SYK; compound concentrations:100 nM and 1000 nM (sheet 'Lestaurtinib' of Supplementary Table 1),run:Lestaurtinib_02768_R2,Plate:MR028): 424 nM
potency estimated from few doses (SYK; compound concentrations:100 nM and 1000 nM (sheet 'Lestaurtinib' of Supplementary Table 1),run:Lestaurtinib_02795_R1,Plate:MR022): 460 nM
potency estimated from few doses (SYK; compound concentrations:100 nM and 1000 nM (sheet 'Lestaurtinib' of Supplementary Table 1),run:Lestaurtinib_02795_R2,Plate:MR022): 141 nM
potency estimated from few doses (SYK; compound concentrations:100 nM and 1000 nM (sheet 'Lestaurtinib' of Supplementary Table 1),run:Lestaurtinib_02795_R3,Plate:MR022): 259 nM
potency estimated from few doses (SYK; compound concentrations:100 nM and 1000 nM (sheet 'Lestaurtinib' of Supplementary Table 1),run:Lestaurtinib_02802_R1,Plate:MR029): 239 nM
potency estimated from few doses (SYK; compound concentrations:100 nM and 1000 nM (sheet 'Lestaurtinib' of Supplementary Table 1),run:Lestaurtinib_02802_R3,Plate:MR029): 451 nM
potency estimated from few doses (SYK; compound concentrations:100 nM and 1000 nM (sheet 'Lestaurtinib' of Supplementary Table 1),run:Lestaurtinib_02896_R1,Plate:MR030): 253 nM
potency estimated from few doses (SYK; compound concentrations:100 nM and 1000 nM (sheet 'Lestaurtinib' of Supplementary Table 1),run:Lestaurtinib_02896_R3,Plate:MR030): 217 nM
potency estimated from few doses (SYK; compound concentrations:100 nM and 1000 nM (sheet 'Lestaurtinib' of Supplementary Table 1),run:Lestaurtinib_03172_R2,Plate:MR031): 595 nM
potency estimated from few doses (SYK; compound concentrations:100 nM and 1000 nM (sheet 'Lestaurtinib' of Supplementary Table 1),run:Lestaurtinib_03172_R3,Plate:MR031): 400 nM
potency estimated from few doses (SYK; compound concentrations:100 nM and 1000 nM (sheet 'Lestaurtinib' of Supplementary Table 1),run:Lestaurtinib_03252_R1,Plate:MR032): 149 nM
potency estimated from few doses (SYK; compound concentrations:100 nM and 1000 nM (sheet 'Lestaurtinib' of Supplementary Table 1),run:Lestaurtinib_03252_R2,Plate:MR032): 222 nM
potency estimated from few doses (SYK; compound concentrations:100 nM and 1000 nM (sheet 'Lestaurtinib' of Supplementary Table 1),run:Lestaurtinib_03260_R2,Plate:MR033): 224 nM
potency estimated from few doses (SYK; compound concentrations:100 nM and 1000 nM (sheet 'Lestaurtinib' of Supplementary Table 1),run:Lestaurtinib_03260_R3,Plate:MR033): 130 nM
potency estimated from few doses (TNK2; compound concentrations:100 nM and 1000 nM (sheet 'Lestaurtinib' of Supplementary Table 1),run:Lestaurtinib_02339_R3,Plate:MR001): 44 nM
potency estimated from few doses (TNK2; compound concentrations:100 nM and 1000 nM (sheet 'Lestaurtinib' of Supplementary Table 1),run:Lestaurtinib_02364_R1,Plate:MR002): 69.8 nM
potency estimated from few doses (TNK2; compound concentrations:100 nM and 1000 nM (sheet 'Lestaurtinib' of Supplementary Table 1),run:Lestaurtinib_02364_R2,Plate:MR002): 56.4 nM
potency estimated from few doses (TNK2; compound concentrations:100 nM and 1000 nM (sheet 'Lestaurtinib' of Supplementary Table 1),run:Lestaurtinib_02364_R3,Plate:MR002): 61.3 nM
potency estimated from few doses (TNK2; compound concentrations:100 nM and 1000 nM (sheet 'Lestaurtinib' of Supplementary Table 1),run:Lestaurtinib_02367_R1,Plate:MR003): 66.6 nM
potency estimated from few doses (TNK2; compound concentrations:100 nM and 1000 nM (sheet 'Lestaurtinib' of Supplementary Table 1),run:Lestaurtinib_02367_R2,Plate:MR003): 52.8 nM
potency estimated from few doses (TNK2; compound concentrations:100 nM and 1000 nM (sheet 'Lestaurtinib' of Supplementary Table 1),run:Lestaurtinib_02381_R1,Plate:MR004): 50 nM
potency estimated from few doses (TNK2; compound concentrations:100 nM and 1000 nM (sheet 'Lestaurtinib' of Supplementary Table 1),run:Lestaurtinib_02381_R2,Plate:MR004): 65.5 nM
potency estimated from few doses (TNK2; compound concentrations:100 nM and 1000 nM (sheet 'Lestaurtinib' of Supplementary Table 1),run:Lestaurtinib_02407_R3,Plate:MR005): 54.4 nM
potency estimated from few doses (TNK2; compound concentrations:100 nM and 1000 nM (sheet 'Lestaurtinib' of Supplementary Table 1),run:Lestaurtinib_02422_R1,Plate:MR006): 44.1 nM
potency estimated from few doses (TNK2; compound concentrations:100 nM and 1000 nM (sheet 'Lestaurtinib' of Supplementary Table 1),run:Lestaurtinib_02422_R3,Plate:MR006): 48 nM
potency estimated from few doses (TNK2; compound concentrations:100 nM and 1000 nM (sheet 'Lestaurtinib' of Supplementary Table 1),run:Lestaurtinib_02437_R3,Plate:MR007): 14.1 nM
potency estimated from few doses (TNK2; compound concentrations:100 nM and 1000 nM (sheet 'Lestaurtinib' of Supplementary Table 1),run:Lestaurtinib_02438_R2,Plate:MR008): 43.2 nM
potency estimated from few doses (TNK2; compound concentrations:100 nM and 1000 nM (sheet 'Lestaurtinib' of Supplementary Table 1),run:Lestaurtinib_02443_R2,Plate:MR009): 44.4 nM
potency estimated from few doses (TNK2; compound concentrations:100 nM and 1000 nM (sheet 'Lestaurtinib' of Supplementary Table 1),run:Lestaurtinib_02443_R3,Plate:MR009): 62 nM
